The list is not random: actives were taken first. Their share in the collection is about 1.8%.
pCIP destab: p/CIP-EGFP fusion destabilizers, primary screen, fluorescence, F442A cells; Q05BA5; 16 h; decrease of EGFP signal, % at 10 µM; 290,000 tested, 0.01% active; AID 1984, 2009;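 active means EGFP signal decrease of at least 30% at 10 µM or well 3 SD below plate mean, unless failing retest; inactive means the rest, including hits failing retest or dose response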
UBC9 SUMO inh: inhibitors of in vitro SUMOylation cascade, primary screen, biochemical, HTRF, uHTS | 290,000 tested, 0.36% active | inhibition, % at 35 µM | SUMO-conjugating enzyme UBC9 (Homo sapiens), P63279 | HTRF SUMOylation assay, SAE1/SAE2 + UBC9 | AID 2006, 2009; in the data active means inhibition above about 50%, passing the limit was not always enough
Target sequence (P63279 whole entry, looked up): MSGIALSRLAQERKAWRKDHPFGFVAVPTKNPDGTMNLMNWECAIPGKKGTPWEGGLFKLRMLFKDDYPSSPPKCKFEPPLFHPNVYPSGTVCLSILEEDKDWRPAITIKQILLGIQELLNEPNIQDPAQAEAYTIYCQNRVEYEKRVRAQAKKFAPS
NadD block: inhibitors of S. aureus NadD, primary screen, biochemical, colorimetric, uHTS | Nicotinate-nucleotide adenylyltransferase NadD (Staphylococcus aureus N315) | purified NadD enzyme, colorimetric absorbance read-out | inhibition, % at 20 µM | 360,000 tested, 0.78% active | AID 602399, 2012; in the data active means inhibition above about 26%
PHOSPHO1 inh: PubChem AID 1565 | 290,000 tested, 1.1% active | inhibition, % at 13.3 µM | recombinant PHOSPHO1, absorbance phosphatase assay; in the data active means inhibition above about 60%
Target sequence (Q8TCT1 whole entry, looked up): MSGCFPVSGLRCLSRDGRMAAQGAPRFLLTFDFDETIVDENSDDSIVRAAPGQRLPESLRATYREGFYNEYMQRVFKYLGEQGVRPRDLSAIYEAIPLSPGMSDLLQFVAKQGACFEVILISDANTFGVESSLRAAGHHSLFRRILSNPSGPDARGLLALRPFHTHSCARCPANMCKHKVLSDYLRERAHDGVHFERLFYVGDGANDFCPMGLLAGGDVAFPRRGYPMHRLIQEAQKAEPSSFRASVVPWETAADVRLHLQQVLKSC
Numbers without * were called inactive; . = no result given.

SMILES	pCIP destab	UBC9 SUMO inh	NadD block	PHOSPHO1 inh
Cc1nn(-c2ccccc2)c2c1C(c1ccc([N+](=O)[O-])cc1)N1C(=N2)C(=O)Nc2ccccc21 (centres undefined)	-13	-2	11	1
O=C(NCc1ccccc1Br)c1cccc2c1C(=O)c1ccc(N3CCC(Cc4ccccc4)CC3)cc1S2(=O)=O	.	.	33*	.
COC(=O)Nc1nnc(-c2ccncc2)s1	-10	19	5	62*
COc1ccc(/C=N\NC(=S)SCN2C(=O)C3CCC(C)(C2=O)C3(C)C)cc1 (centres undefined)	.	.	18	.
COc1cc2c(cc1OC)C(=NO)CCCC2	.	.	-5	.
CCN(c1ccc(C(=O)CSc2nnc(C3CC3)n2C2CC2)cc1)S(C)(=O)=O	.	.	1	.
c1ccc2sc(N3CCOCC3)nc2c1	2	-4	1	-4
COc1ccc(CCN2CC(C(=O)NCCc3ncccc3C)CCC2=O)cc1 (centres undefined)	.	.	2	.
Nc1c(C(=O)Nc2ccc(F)cc2)sc2nc(-c3ccco3)ccc12	-13	74*	26	35
O=C(O)c1cccc(-c2ccc(/C=c3/sc4nc5ccccc5n4c3=O)o2)c1	-31	84*	6	85*
Cc1cccc(C)c1NC(=O)CSc1nnc(-c2ccco2)c(-c2ccco2)n1	-12	44	32*	-62
CCn1c(SCC(=O)Nc2nccs2)nnc1-c1ccc(C)cc1	12	-13	2	7
c1ccc(Cc2c(C3CCCCC3)nc3c4ccccc4ccn23)cc1	.	.	9	.
COc1cccc(C(=O)c2ccccc2C(=O)O)c1	.	.	7	.
COc1ccc(-n2c(COc3cccc(C)c3)n[nH]c2=S)cc1	-1	-2	-3	-111
NNC(=O)c1oc2nc(-c3ccco3)cc(-c3ccco3)c2c1N	-21	94	17	22
O=C(CSC1=NS(=O)(=O)c2ccccc21)Nc1ccccc1	-7	23	2	88*
CCOc1ccc2noc3c2c1C(=O)c1ccccc1-3	10	8	1	62*
CC(=O)Nc1ncc(Cc2cccc(Cl)c2)s1	-2	5	0	60*
COC(=O)CC1(c2cccc3ccccc23)C(=O)c2ccccc2C1=O	-2	3	-5	4
Cc1ccc(Nc2n[nH]c(=S)s2)cc1C	.	.	14	.
CC(=O)C1(C)C(=O)N(c2ccc(C)cc2)C(=O)N1c1ccc(C)cc1 (centres undefined)	.	.	-1	.
O=C(c1cccn2c(=O)c3cc(Cl)ccc3nc12)N1CCOCC1	1	52*	-1	13
Cc1cc(/C=C2\C(=O)NN(c3ccccc3)C2=O)c(C)n1-c1ccccc1O	-2	60*	8	35
Cc1oc(C)c2c(=O)ccc3c(c12)OC(N)=C(C#N)C3c1ccccc1 (centres undefined)	-19	2	10	2
SMILES	pCIP destab	UBC9 SUMO inh	NadD block	PHOSPHO1 inh
O=C(NCc1cccc(F)c1)c1cccc2c1C(=O)c1ccc(N3CCOCC3)cc1S2(=O)=O	.	.	8	.
COc1cccc(-c2nnc3sc(-c4ccco4)nn23)c1	-2	13	4	74*
COc1ccccc1C(=O)NCCC(=O)N1CCCCC1	-16	10	2	18
O=C(CCC1CCN(C(=O)Cc2c(F)cccc2F)CC1)NC1CC1	0	.	2	1
Cc1ccc(-n2c(-c3cccc(C)c3)n[nH]c2=S)cc1	4	8	5	102*
COc1ccc(Nc2nc(-c3sc(N)nc3C)cs2)cc1	-8	-10	17	68*
CCN(C(=O)c1ccc2c(=O)n3c(nc2c1)CCCCC3)c1cc(OC)ccc1OC	-4	-2	6	65*
Cn1nc(C(C)(C)C)cc1C(=O)N1CCCCC1c1cc(C(=O)N2CCOCC2)no1 (centres undefined)	.	.	1	.
O=C(N/N=C/c1ccc(O)cc1O)C(=O)N/N=C/c1ccc(O)cc1O	4	95*	11	41
O=C(NCC(=O)N(Cc1ccccc1)C(C(=O)NC1CCCC1)c1cccnc1)c1ccco1 (centres undefined)	2	-19	3	199*
COC(=O)c1sc(S(=O)(=O)NCCCN(C)C)c(C(=O)OC)c1C	3	-2	-4	80*
Cc1nc(Nc2ccccc2)sc1C(=O)Nc1ccccc1	-7	1	-5	34
CCCc1cc(=O)oc2cc(OCC(=O)NCC3CCC(C(=O)O)CC3)ccc12 (centres undefined)	1	-9	-3	19
Cc1ccc2c(Cl)cc(Cl)c(OCC(=O)NCc3ccco3)c2n1	-1	54*	.	15
Cc1cc(C)c(S(=O)(=O)/N=C2\C=C(NS(=O)(=O)c3ccccc3)C(=O)c3ccccc32)c(C)c1	-10	19	30*	-91
CCCNC(=O)c1cc(C2CCCCN2C(=O)c2ccc(C#N)cc2)on1 (centres undefined)	.	.	-3	.
Nc1cc(C(=O)O)ccc1Sc1ccccc1C(=O)O	12	27	-4	63*
COc1ccccc1-c1cc(C(=O)NC(C)C)no1	2	-7	1	60*
Cc1ccc(NC(=O)Cc2nnc(SCC(=O)c3ccc(Br)cc3)n2C)cc1Cl	5	1	.	78*
O=NN(CCCl)C(=O)NCC1=C[N+](=O)CC=C1	.	.	6	.
Cc1sc(-n2c(C)ccc2C)c(C#N)c1C	-1	17	2	95*
CCOC(=O)C1CCN(C(c2cc3ccc(C)c(C)c3[nH]c2=O)c2nnnn2C2CCCCC2)CC1 (centres undefined)	-4	16	7	86*
COCCNC(=O)C1(C)CCN(C(=O)c2cc(-c3ccccc3)cs2)C1 (centres undefined)	.	.	0	.
Cc1cc([N+](=O)[O-])nn1CC(=O)NNC(=S)Nc1ccc(Cl)cc1	-4	-47	-3	93*
CCc1ccccc1OCCOc1ccc(C)cc1OC	-16	7	2	60*
SMILES	pCIP destab	UBC9 SUMO inh	NadD block	PHOSPHO1 inh
CC(C)C(=O)N(c1ccc2oc(=O)sc2c1)S(=O)(=O)c1cccs1	-6	5	-1	87*
Nc1ccc2nc(SCC(=O)N3CCOCC3)sc2c1	-4	2	0	8
C#CCOCCOCCOCCNc1nc(N2CCN(C(=O)CCCCCCCCCCNC(=O)[C@@H](CCSC)n3cc(CCO)nn3)CC2)nc(N2CCN(C(=O)CCCCCCCCCCNC(=O)[C@H](CO)n3cc(CCCCCN)nn3)CC2)n1	.	.	23	.
O=C(CSc1nnc(Cc2cccs2)n1CCc1ccccc1)N1CCCc2ccccc21	-4	-2	4	66*
COc1ccc(NC(=O)N(C)C[C@H]2OCCCC[C@@H](C)Oc3ccc(N(C)C)cc3C(=O)N([C@H](C)CO)C[C@@H]2C)cc1	.	.	3	.
CC(C)(C)Cc1nnc(NS(=O)(=O)c2ccc(F)cc2)s1	1	2	-4	78*
CCOCc1nnc(NC(=O)c2cc(Cl)ccc2OC)s1	-8	3	-2	97*

Screening results as filed in PubChem.
